Records with an inconclusive call do not appear. A call without a number means that no potency is given here. Active and inactive are the calls of the source. The call rests on the fitted dose curve; in most records, active means well fitted inhibition curve with a large enough effect; inconclusive means small, poorly fitted or top-dose-only effect; inactive means flat fitted curve, though single readings scatter. Numbered stars: 1 amine (or outer) side, 2 acyl side, 3 side chain; on linkers, the order of the positions; unused ones are H or OH. Bridge positions count the residues as written; N and C are the ends. Square brackets hold non-standard residues; d marks the D form. Peptide text beside a SMILES is read from it. I, II: the chains in the order shown. Actinocin(9to1) = Cc1c2oc3c(C)ccc(C(=O)[*:1])c3nc-2c(C(=O)[*:2])c(N)c1=O; NMeV = CN[C@H](C(=O)O)C(C)C; Sar = CNCC(=O)O
Key:
Assay in all cases: qHTS profiling for inhibitors of Plasmodium falciparum proliferation (AID 504749); further: nearly all actives have a fitted effect of over 60% in size
Details in all cases: P. falciparum in erythrocytes, SYBR Green DNA, 72 h; series mostly up to 28.7 µM
CP250 = tested on: CP250
Summary of the method: (§1)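 P. falciparum-infected erythrocytes (0.3% parasitemia, 2.5% hematocrit final) were exposed to compounds for 72 h at 37 C in 5% CO2, then lysed with SYBR Green buffer overnight at room temperature; parasite DNA fluorescence was normalized to artemisinin and DMSO controls.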

CP252 = tested on: CP252
Summary of the method: as §1

CP256 = tested on: CP256
Summary of the method: as §1

CP260 = tested on: CP260
Summary of the method: as §1

CP262 = tested on: CP262
Summary of the method: as §1

CP265 = tested on: CP265
Summary of the method: as §1

CP266 = tested on: CP266
Summary of the method: as §1

CP268 = tested on: CP268
Summary of the method: as §1

CP269 = tested on: CP269
Summary of the method: as §1

CP286 = tested on: CP286
Summary of the method: as §1
Potency means the concentration at half of the fitted maximal effect.

| Compound | Potency (CP250) | Potency (CP252) | Potency (CP256) | Potency (CP260) | Potency (CP262) | Potency (CP265) | Potency (CP266) | Potency (CP268) | Potency (CP269) | Potency (CP286) |
| --- | --- | --- | --- | --- | --- | --- | --- | --- | --- | --- |
| Nc1ccc(/C=C/c2ccc(N)cc2S(=O)(=O)O)c(S(=O)(=O)O)c1 | inactive | inactive | inactive | inactive | inactive | inactive | inactive | inactive | inactive | inactive |
| Nc1ccc(C(=O)Nc2ccccc2N)cc1 | inactive | inactive | inactive | inactive | inactive | inactive | inactive | inactive | inactive | inactive |
| C[C@@H]1C[C@H]2[C@@H]3CCC4=CC(=O)C=C[C@]4(C)[C@@]3(F)[C@@H](O)C[C@]2(C)[C@H]1C(=O)CO | inactive | inactive | inactive | inactive | inactive | inactive | – | inactive | inactive | inactive |
| N[C@H](CO)C(=O)O | inactive | inactive | inactive | inactive | inactive | inactive | inactive | – | inactive | inactive |
| CC(C)(CO)[C@@H](O)C(=O)NCCCO | inactive | inactive | inactive | inactive | inactive | inactive | inactive | inactive | inactive | inactive |
| N[C@@H](Cc1cnc[nH]1)C(=O)O | inactive | inactive | inactive | inactive | inactive | inactive | inactive | inactive | inactive | inactive |
| O=C(CCN1CCC(c2ccccc2)C1)c1ccc2c(c1)OCCO2 (stereo not drawn) | inactive | inactive | inactive | inactive | inactive | inactive | inactive | inactive | inactive | inactive |
| CCCCCC=CCC=CCCCCCCCC(=O)OCC | inactive | inactive | inactive | inactive | inactive | inactive | inactive | inactive | inactive | inactive |
| C[C@@H](CN(C)C)CN1c2ccccc2Sc2ccccc21 | inactive | inactive | inactive | inactive | inactive | inactive | inactive | – | – | inactive |
| O=C(OCCOCCO)c1ccccc1Nc1cccc(C(F)(F)F)c1 | inactive | inactive | inactive | inactive | inactive | inactive | – | inactive | inactive | inactive |
| CCN(CC)C(=O)N1CCN(C)CC1 | inactive | inactive | inactive | inactive | inactive | inactive | – | inactive | inactive | inactive |
| COc1cccc(CCc2ccccc2OCC(CN(C)C)OC(=O)CCC(=O)O)c1 (stereo not drawn) | 11.2 µM (active) | 8.91 µM (active) | 11.2 µM (active) | 3.55 µM (active) | 12 µM (active) | 7.08 µM (active) | – | 7.57 µM (active) | 6.75 µM (active) | 5.62 µM (active) |
| CCOC(=O)c1cccc(N)c1 | inactive | inactive | inactive | inactive | inactive | inactive | – | – | – | inactive |
| COc1ccc(/C=C/C(=O)c2ccc(OC)cc2OC)cc1 | 5.62 µM (active) | 5.01 µM (active) | 2.24 µM (active) | 8.91 µM (active) | 5.36 µM (active) | 5.01 µM (active) | 7.57 µM (active) | 13.5 µM (active) | 9.53 µM (active) | 10 µM (active) |
| Cc1c(C)n(Cc2ccccc2)c2ccc(C(=O)OCCN(C)C)cc12 | inactive | inactive | inactive | inactive | inactive | inactive | – | inactive | inactive | inactive |
| Cc1cc(N)c2cc(NC(=O)Nc3ccc4nc(C)cc(N)c4c3)ccc2n1 | 11.2 µM (active) | inactive | 1.78 µM (active) | 5.62 µM (active) | 4.78 µM (active) | 7.08 µM (active) | – | – | 2.39 µM (active) | 4.47 µM (active) |
| NC(=O)C(=O)N/N=C/c1ccc([N+](=O)[O-])o1 | inactive | inactive | inactive | inactive | inactive | inactive | – | – | – | inactive |
| C[C@]12CCC(=O)C=C1CC[C@H]1[C@@H]3CC[C@](O)(C(=O)CO)[C@@]3(C)C[C@H](O)[C@@]12F | inactive | inactive | inactive | inactive | inactive | inactive | inactive | inactive | inactive | inactive |
| CCCCN1CCCC1C(=O)Nc1c(C)cc(C)cc1C (stereo not drawn) | inactive | inactive | inactive | inactive | inactive | inactive | – | inactive | inactive | inactive |
| O=C1[C@H]2CCCC[C@H]2C(=O)N1CCCCN1CCN(c2nsc3ccccc23)CC1 | inactive | inactive | inactive | inactive | inactive | inactive | inactive | inactive | inactive | inactive |

| Compound | Potency (CP250) | Potency (CP252) | Potency (CP256) | Potency (CP260) | Potency (CP262) | Potency (CP265) | Potency (CP266) | Potency (CP268) | Potency (CP269) | Potency (CP286) |
| --- | --- | --- | --- | --- | --- | --- | --- | --- | --- | --- |
| CC(=O)Nc1c(I)cc(I)c(C(=O)O)c1I | inactive | inactive | inactive | inactive | inactive | inactive | inactive | inactive | inactive | inactive |
| Nc1cc(Cl)c(NC2=NCCN2)c(Cl)c1 | inactive | inactive | inactive | inactive | inactive | inactive | inactive | inactive | inactive | inactive |
| C=CCc1ccc(O)c(OC)c1 | inactive | inactive | inactive | inactive | inactive | inactive | inactive | inactive | inactive | inactive |
| CNCCC(Oc1ccccc1C)c1ccccc1 (stereo not drawn) | inactive | inactive | – | inactive | inactive | – | – | – | inactive | inactive |
| CCN(CC)CCOC(=O)C(c1ccccc1)C1CCCCC1 (stereo not drawn) | inactive | inactive | inactive | – | inactive | inactive | inactive | – | inactive | inactive |
| COc1cccc2c1C(=O)c1c(O)c3c(c(O)c1C2=O)C[C@@](O)(C(C)=O)C[C@@H]3O[C@H]1C[C@H](N)[C@H](O)[C@H](C)O1 | 1 µM (active) | 1.12 µM (active) | 1 µM (active) | 1.12 µM (active) | – | 2 µM (active) | 8.49 µM (active) | 6.01 µM (active) | 4.78 µM (active) | 2 µM (active) |
| CC(=O)Oc1ccc(C(=C2CCCCC2)c2ccc(OC(C)=O)cc2)cc1 | inactive | inactive | inactive | – | inactive | inactive | inactive | inactive | inactive | inactive |
| c1ccc(OCc2ccc(CCCN3CCOCC3)cc2)cc1 | inactive | inactive | inactive | inactive | inactive | – | inactive | inactive | inactive | inactive |
| CCCCCCC[N+](CC)(CC)CCCCc1ccc(Cl)cc1 | 3.16 µM (active) | 2.51 µM (active) | 2.24 µM (active) | 2.24 µM (active) | – | 2.82 µM (active) | 2.56 µM (active) | 2.56 µM (active) | 1.61 µM (active) | 1.12 µM (active) |
| Cc1cccc(C)c1NC(=O)CN1CCN(CCCC(c2ccc(F)cc2)c2ccc(F)cc2)CC1 | inactive | inactive | inactive | inactive | – | inactive | inactive | inactive | – | inactive |
| CCOc1ccc2nc3cc(N)ccc3c(N)c2c1 | 8.91 µM (active) | 7.08 µM (active) | 4.47 µM (active) | 3.98 µM (active) | – | 11.2 µM (active) | – | 15.1 µM (active) | 9.53 µM (active) | 1.41 µM (active) |
| CCOc1ccc(Cc2nccc3cc(OCC)c(OCC)cc23)cc1OCC | inactive | inactive | – | inactive | inactive | inactive | inactive | inactive | inactive | inactive |
| CN1CCC[C@@H]1c1cccnc1 | inactive | inactive | inactive | inactive | – | inactive | inactive | inactive | inactive | inactive |
| O=C(N/N=C/c1ccccc1O)c1ccncc1 | 10 µM (active) | 8.91 µM (active) | 11.2 µM (active) | 5.01 µM (active) | – | – | – | – | – | 5.01 µM (active) |
| Cc1ccc(O)c2ncccc12 | inactive | inactive | inactive | – | inactive | inactive | inactive | inactive | inactive | – |
| CC(C)(C)CC(C)(C)c1ccc(OCCOCC[N+](C)(C)Cc2ccccc2)cc1 | 4.47 µM (active) | 5.01 µM (active) | 4.47 µM (active) | 1.41 µM (active) | – | 4.47 µM (active) | 4.26 µM (active) | 4.26 µM (active) | 3.79 µM (active) | 2.24 µM (active) |
| CN(C)/N=N/c1nc[nH]c1C(N)=O | inactive | inactive | – | inactive | inactive | inactive | inactive | inactive | inactive | inactive |
| COc1ccc(CCN2CCC(Nc3nc4ccccc4n3Cc3ccc(F)cc3)CC2)cc1 | 2.24 µM (active) | 3.16 µM (active) | 3.55 µM (active) | 1 µM (active) | – | 3.98 µM (active) | – | 4.78 µM (active) | 4.78 µM (active) | 2.51 µM (active) |
| Cc1c2oc3c(C)ccc(C(=O)N[C@@H]4C(=O)N[C@H](C(C)C)C(=O)N5CCC[C@H]5C(=O)N(C)CC(=O)N(C)[C@@H](C(C)C)C(=O)O[C@@H]4C)c3nc-2c(C(=O)N[C@@H]2C(=O)N[C@H](C(C)C)C(=O)N3CCC[C@H]3C(=O)N(C)CC(=O)N(C)[C@@H](C(C)C)C(=O)O[C@@H]2C)c(N)c1=O (I: T[dV]P[Sar][NMeV] / II: T[dV]P[Sar][NMeV]; ester I:1-I:C, II:1-II:C; linker I:N-II:N via Actinocin(9to1)) | 0.0035 µM (active) | 0.0056 µM (active) | 0.0079 µM (active) | 0.0035 µM (active) | 0.0034 µM (active) | – | 0.0085 µM (active) | 0.0067 µM (active) | 0.006 µM (active) | 0.0035 µM (active) |
| CC(=O)c1ccc2c(c1)N(CCCN1CCC(CCO)CC1)c1ccccc1S2 | inactive | inactive | inactive | – | inactive | inactive | inactive | inactive | inactive | – |

Reference: PubChem BioAssay (NCATS)
